Experiments:
Test in all cases: log2 ratio of Biotin-Ahx-Ub-VS probe labelling (fragment/DMSO); higher = less target engagement (more negative = stronger competition), active = hit call of the paper (q ≤ 0.05, log2 ratio ≤ -1)
Details in all cases: compound concentration: 200 uM; treatment time: 3 h
USP34 = USP34 (UniProt Q70CQ2)
Method in brief: (§1)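 HEK293T lysate in Tris/CHAPS/IGEPAL buffer with protease inhibitors (495 µg per sample) was given fragment at 200 µM or vehicle for 3 h, in triplicate. It then received Biotin-Ahx-Ub-VS at 0.5 µM final for 1 h. Labelled DUBs were NeutrAvidin-enriched, digested with LysC and trypsin, and run by diaPASEF LC-MS/MS. Values are average log2 fragment/vehicle ratios by unpaired t-test on global-median-normalised Spectronaut quantities of proteins with ≥2 unique peptides.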

USP36 = target: T1, USP36 (UniProt Q9P275)
T1 sequence (whole entry): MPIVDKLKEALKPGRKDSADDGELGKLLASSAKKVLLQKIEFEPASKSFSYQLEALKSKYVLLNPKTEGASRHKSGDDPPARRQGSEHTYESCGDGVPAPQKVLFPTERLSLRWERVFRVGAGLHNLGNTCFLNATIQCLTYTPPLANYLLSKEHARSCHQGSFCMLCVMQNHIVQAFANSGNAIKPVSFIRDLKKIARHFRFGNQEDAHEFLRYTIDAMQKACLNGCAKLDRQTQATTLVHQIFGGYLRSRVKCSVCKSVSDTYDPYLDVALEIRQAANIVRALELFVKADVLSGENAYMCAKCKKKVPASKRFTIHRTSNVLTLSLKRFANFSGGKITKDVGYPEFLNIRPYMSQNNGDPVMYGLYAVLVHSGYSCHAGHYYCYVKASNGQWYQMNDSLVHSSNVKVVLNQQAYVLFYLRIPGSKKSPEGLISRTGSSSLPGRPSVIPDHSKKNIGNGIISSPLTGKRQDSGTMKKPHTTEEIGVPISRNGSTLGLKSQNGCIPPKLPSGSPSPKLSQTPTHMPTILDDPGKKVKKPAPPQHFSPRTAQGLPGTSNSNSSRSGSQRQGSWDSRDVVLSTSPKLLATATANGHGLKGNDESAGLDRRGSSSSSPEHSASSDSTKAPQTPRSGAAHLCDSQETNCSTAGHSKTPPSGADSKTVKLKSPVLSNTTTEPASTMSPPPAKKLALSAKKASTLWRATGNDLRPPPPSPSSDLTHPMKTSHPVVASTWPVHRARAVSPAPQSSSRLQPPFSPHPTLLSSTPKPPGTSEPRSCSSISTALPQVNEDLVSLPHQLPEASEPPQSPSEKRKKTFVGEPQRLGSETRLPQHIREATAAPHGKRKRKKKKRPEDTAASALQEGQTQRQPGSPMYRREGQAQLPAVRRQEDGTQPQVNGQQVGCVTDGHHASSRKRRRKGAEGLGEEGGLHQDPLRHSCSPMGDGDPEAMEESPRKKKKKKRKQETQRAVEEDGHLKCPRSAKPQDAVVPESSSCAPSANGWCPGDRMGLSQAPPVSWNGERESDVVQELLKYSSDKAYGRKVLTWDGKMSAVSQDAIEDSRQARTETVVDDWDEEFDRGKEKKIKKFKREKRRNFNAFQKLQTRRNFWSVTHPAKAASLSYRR
Method in brief: as §1

USP38 = target: T2, USP38 (UniProt Q8NB14)
T2 sequence (whole entry): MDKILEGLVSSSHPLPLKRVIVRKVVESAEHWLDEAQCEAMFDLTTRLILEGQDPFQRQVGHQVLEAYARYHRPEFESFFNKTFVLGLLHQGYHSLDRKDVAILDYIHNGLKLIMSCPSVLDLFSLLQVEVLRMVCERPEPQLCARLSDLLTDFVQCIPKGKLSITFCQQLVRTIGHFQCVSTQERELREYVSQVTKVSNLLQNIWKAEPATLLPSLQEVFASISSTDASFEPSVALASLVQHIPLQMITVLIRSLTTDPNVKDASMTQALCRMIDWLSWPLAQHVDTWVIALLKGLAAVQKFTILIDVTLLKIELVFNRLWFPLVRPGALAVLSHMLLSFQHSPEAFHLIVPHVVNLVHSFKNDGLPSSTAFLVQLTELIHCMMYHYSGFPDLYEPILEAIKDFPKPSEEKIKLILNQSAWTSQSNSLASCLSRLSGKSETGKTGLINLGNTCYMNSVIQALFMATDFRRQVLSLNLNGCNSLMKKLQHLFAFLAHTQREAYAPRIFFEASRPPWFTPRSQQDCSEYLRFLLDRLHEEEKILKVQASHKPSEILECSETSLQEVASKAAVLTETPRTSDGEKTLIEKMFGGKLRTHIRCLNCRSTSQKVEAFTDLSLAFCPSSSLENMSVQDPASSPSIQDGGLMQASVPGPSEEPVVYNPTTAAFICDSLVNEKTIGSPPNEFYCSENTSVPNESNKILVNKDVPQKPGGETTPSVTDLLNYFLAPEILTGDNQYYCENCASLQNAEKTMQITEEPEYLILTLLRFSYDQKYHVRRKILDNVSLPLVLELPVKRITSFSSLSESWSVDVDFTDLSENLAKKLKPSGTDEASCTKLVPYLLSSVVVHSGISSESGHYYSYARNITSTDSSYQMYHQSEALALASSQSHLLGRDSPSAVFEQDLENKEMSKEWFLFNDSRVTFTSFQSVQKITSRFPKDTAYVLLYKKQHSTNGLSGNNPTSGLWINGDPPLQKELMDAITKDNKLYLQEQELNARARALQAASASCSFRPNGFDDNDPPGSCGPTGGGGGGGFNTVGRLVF
Method in brief: as §1

USP39 = target: T3, USP39 (UniProt Q53GS9)
T3 sequence (whole entry): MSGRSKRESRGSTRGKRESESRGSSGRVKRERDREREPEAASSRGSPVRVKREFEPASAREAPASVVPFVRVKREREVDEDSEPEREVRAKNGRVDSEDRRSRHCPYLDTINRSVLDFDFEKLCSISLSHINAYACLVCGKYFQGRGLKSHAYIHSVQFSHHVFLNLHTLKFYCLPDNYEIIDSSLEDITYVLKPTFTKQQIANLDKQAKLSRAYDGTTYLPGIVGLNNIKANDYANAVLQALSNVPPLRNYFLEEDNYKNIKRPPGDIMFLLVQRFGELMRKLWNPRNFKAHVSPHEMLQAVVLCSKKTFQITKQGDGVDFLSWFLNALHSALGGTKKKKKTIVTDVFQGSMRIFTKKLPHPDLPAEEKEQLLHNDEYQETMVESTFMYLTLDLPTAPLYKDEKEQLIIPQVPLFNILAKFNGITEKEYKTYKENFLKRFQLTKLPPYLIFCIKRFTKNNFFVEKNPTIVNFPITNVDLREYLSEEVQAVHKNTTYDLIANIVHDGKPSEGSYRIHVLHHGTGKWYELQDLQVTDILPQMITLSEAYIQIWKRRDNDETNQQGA
Method in brief: as §1

USP4 = target: T4, USP4 (UniProt Q13107)
T4 sequence (whole entry): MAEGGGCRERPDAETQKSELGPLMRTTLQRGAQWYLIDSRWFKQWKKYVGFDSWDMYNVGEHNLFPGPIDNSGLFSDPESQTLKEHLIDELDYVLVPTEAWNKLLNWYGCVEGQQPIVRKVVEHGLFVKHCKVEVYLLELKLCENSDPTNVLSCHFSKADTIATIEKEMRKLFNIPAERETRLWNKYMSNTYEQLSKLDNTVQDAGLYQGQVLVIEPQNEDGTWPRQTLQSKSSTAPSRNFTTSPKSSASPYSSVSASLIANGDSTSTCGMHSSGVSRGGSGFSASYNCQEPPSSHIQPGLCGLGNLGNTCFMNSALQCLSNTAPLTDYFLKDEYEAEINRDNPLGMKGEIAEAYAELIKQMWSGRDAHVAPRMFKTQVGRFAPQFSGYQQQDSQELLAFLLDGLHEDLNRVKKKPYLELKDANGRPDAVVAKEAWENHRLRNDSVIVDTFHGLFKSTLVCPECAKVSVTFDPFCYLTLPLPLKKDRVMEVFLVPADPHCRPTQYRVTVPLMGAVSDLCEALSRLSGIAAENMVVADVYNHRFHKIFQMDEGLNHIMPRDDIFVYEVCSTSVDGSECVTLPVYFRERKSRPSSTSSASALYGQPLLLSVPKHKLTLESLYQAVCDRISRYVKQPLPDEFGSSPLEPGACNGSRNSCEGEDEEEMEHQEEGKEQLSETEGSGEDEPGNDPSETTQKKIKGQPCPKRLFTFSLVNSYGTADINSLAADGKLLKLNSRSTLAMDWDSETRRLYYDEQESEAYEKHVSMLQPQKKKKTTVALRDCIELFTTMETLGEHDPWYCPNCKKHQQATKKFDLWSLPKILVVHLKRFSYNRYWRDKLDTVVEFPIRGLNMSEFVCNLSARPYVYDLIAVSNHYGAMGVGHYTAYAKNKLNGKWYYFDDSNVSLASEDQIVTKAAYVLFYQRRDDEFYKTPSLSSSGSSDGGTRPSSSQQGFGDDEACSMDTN
Method in brief: as §1

Measured: log2 ratio of Biotin-Ahx-Ub-VS probe labelling

USP34, sequence (Q70CQ2 whole entry, the tested form may be a part): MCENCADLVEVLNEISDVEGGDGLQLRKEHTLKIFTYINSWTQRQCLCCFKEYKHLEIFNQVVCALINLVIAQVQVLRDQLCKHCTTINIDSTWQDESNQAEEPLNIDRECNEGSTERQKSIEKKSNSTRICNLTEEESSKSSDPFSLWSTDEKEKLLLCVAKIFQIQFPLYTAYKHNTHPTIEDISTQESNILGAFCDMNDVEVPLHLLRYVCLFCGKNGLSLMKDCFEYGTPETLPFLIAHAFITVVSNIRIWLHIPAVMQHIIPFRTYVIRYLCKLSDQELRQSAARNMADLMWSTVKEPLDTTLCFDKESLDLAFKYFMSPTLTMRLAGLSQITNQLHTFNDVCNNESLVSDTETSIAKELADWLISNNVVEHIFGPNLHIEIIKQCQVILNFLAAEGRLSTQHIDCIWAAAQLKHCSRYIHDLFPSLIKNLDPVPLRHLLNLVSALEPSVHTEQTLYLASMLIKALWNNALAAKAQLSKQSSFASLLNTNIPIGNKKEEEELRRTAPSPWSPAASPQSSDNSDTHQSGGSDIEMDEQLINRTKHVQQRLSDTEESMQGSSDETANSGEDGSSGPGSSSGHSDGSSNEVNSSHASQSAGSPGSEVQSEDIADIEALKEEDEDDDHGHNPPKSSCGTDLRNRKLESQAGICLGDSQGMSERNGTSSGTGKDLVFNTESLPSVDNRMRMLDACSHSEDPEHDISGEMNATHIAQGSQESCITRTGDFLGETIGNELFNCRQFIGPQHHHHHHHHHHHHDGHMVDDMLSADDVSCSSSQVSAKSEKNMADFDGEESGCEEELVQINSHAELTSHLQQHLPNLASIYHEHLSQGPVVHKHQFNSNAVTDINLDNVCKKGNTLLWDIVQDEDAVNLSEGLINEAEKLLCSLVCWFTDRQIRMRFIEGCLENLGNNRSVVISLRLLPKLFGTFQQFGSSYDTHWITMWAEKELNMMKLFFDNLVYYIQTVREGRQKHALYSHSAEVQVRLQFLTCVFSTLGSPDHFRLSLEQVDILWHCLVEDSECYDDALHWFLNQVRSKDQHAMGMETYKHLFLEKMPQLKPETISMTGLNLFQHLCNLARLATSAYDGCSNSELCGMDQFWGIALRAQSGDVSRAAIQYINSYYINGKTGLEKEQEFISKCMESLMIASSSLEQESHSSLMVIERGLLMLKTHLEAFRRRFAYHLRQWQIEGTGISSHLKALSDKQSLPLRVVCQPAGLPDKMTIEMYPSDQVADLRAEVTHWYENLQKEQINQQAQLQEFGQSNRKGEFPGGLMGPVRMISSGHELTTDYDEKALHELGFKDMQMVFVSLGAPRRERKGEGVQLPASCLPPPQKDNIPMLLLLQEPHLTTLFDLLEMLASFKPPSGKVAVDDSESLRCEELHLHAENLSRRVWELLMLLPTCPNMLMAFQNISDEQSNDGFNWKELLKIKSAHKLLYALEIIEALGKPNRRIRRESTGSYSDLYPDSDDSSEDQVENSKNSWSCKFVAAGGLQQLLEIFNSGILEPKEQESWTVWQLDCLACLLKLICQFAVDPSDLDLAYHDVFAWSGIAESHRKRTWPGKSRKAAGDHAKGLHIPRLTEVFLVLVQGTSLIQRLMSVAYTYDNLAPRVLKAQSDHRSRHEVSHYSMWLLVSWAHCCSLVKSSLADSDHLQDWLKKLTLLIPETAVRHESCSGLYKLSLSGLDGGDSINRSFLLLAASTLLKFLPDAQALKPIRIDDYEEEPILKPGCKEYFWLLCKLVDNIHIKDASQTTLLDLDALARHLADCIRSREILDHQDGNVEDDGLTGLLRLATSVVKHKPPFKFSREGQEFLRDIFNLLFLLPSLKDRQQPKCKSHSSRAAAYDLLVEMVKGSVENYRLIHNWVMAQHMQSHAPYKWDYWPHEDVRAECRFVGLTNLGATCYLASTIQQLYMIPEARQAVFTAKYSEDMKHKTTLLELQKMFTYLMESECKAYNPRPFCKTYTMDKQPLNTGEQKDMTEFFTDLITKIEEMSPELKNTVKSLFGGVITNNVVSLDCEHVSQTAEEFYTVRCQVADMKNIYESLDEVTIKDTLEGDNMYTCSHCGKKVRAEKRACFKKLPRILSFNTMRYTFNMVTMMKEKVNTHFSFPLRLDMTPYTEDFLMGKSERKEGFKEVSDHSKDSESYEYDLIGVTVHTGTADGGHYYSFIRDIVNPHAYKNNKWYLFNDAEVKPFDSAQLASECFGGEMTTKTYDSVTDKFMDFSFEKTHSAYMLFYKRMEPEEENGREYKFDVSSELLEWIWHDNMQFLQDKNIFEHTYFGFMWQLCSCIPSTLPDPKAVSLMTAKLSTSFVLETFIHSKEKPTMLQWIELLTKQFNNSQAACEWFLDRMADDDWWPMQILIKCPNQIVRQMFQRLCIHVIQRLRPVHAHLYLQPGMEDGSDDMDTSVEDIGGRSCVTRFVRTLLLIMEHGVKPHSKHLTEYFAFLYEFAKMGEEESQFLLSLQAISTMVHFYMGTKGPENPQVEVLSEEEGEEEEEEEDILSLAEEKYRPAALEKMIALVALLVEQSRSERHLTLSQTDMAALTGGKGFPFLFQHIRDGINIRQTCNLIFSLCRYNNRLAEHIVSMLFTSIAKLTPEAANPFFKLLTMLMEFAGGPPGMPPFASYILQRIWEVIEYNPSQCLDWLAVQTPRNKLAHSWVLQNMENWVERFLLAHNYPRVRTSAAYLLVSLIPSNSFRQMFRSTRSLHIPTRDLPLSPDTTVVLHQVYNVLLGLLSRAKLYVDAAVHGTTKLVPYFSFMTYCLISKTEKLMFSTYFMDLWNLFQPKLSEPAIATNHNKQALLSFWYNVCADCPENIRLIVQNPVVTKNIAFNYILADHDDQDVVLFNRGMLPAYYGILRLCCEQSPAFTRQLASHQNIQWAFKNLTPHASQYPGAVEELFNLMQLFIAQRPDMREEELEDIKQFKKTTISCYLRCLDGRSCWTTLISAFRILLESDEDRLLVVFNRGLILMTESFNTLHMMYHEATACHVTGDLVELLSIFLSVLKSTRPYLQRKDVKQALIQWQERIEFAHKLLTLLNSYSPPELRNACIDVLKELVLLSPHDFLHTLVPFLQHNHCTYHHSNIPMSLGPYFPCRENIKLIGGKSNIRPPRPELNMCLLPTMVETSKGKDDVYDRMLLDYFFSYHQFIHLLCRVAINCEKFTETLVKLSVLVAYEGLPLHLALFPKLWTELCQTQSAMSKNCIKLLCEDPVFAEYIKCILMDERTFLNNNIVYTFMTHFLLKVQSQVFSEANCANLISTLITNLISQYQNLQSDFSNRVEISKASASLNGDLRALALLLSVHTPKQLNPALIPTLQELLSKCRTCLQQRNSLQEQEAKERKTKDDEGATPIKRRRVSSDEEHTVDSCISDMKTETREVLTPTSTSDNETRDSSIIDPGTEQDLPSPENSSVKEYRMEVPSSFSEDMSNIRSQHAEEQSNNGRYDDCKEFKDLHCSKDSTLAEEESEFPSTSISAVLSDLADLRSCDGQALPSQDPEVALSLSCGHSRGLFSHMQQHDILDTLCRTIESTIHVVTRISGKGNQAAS

Cl.O=C(CCl)N1CCn2cncc2C1
inactive: USP34 -0.401 | USP36 -0.24 | USP38 -0.142 | USP39 -0.167 | USP4 -0.285
